Nine compounds from PubChem BioAssay can be followed below.

Activity calls are given as the source filed them.

The nature of assay [1]: small molecules captured by biotinylated probe aFSTL3 – biochemical, small-molecule microarray, fluorescence 635/667, stem cell growth factor project, primary screen (AID 1064).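 Further: measures binding of the biotinylated anti-FSTL3 antibody to printed compounds.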 The following applies: higher = more signal.
Assay [2] can be described thus: binders from COS7 lysate, DM2A8 probe, primary screen, torsin A project, cell lysate, small-molecule microarray, fluorescence 635/667 (AID 1065). Particulars: higher = more signal, COS7 lysate expressing mutant human TOR1A.
A short description of assay [3]: small molecules captured by biotinylated probe aFGF2 – biochemical, small-molecule microarray, fluorescence 635/667, stem cell growth factor project, primary screen (AID 1067).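 Further: measures binding of biotinylated aFGF2 protein to printed compounds on slides; z-score merges feature fluorescence and signal-to-noise across triplicate slides.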 Particulars: higher = more signal.
Assay [4] in a line: small molecules captured by biotinylated probe aFGF10 – biochemical, small-molecule microarray, fluorescence 635/667, stem cell growth factor project, primary screen (AID 1071).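 Further: score merges 667 nm spot intensity and signal to noise from triplicate slides.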 The following applies: higher = more signal.
In assay [5] the target is Neurogenic locus notch homolog protein 2 (Homo sapiens) (UniProt Q04721). Briefly: small molecules binding Notch2 protein – biochemical, small-molecule microarray, 635 nm fluorescence, stem cell growth factors, primary screen (AID 1073). The following applies: higher = more signal.
Assay [6] concerns the target Pro-neuregulin-1, membrane-bound isoform (Homo sapiens) (UniProt Q02297). Nature of the assay: small molecules binding neuregulin-1 protein – biochemical, small-molecule microarray, fluorescence 635/667, psychiatric disease protein project, primary screen (AID 1075).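 Further: score combines 667 nm spot fluorescence with signal to noise.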 The following applies: NRG1 binding, 635 nm fluorescence, higher = more signal.
The test system of assay [7] is Neuregulin-1 EGF-like domain. Nature of the assay: small molecules binding NRG1 EGF domain – biochemical, small-molecule microarray, 635 nm fluorescence, primary screen (AID 1081).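 Further: binding of the protein to compounds printed on small-molecule microarray slides.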 The following applies: higher = more signal.
Assay [8] in a line: FRG1 expression reporter modulators in myotubes – cell-based, C2C12 myotubes, firefly/Renilla luciferase, luminescence, FRG1 inhibition for FSHD, primary screen (AID 1084). The following applies: FRG1 promoter luciferase, higher = more signal, called active from +8 up or from −8 down.
Assay [9] can be described thus: small molecules captured by biotinylated probe aFST – biochemical, small-molecule microarray, fluorescence 635/667, stem cell growth factor project, primary screen (AID 1086).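 Further: score merges 667 nm fluorescence with signal-to-noise of each printed compound spot.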 The following applies: higher = more signal.
Assay [10] is described as follows: binders of probe aHhip on microarray, primary screen, stem cell growth factor project, biochemical, small-molecule microarray, fluorescence 635/667 (AID 1087).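 Further: score merges spot fluorescence at 667nm with spot signal to noise ratio.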 Particulars: higher = more signal.
In assay [11] the test system is PRMT1 (protein arginine N-methyltransferase 1). Nature of the assay: small molecules binding arginine methyltransferase PRMT1 – biochemical, small-molecule microarray, 635 nm fluorescence, primary screen (AID 1088).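 Further: binding of Prmt1 protein to compounds spotted on small-molecule microarray slides.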 Particulars: higher = more signal.
Assay [12] in a line: growth effects on S. cerevisiae YJM789 – YJM789 clinical isolate, OD600, 24 h, basal, primary screen (AID 1089).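 Further: growth of clinical yeast isolate S. cerevisiae YJM 789 seeded 1000 cells per well; test concentration not given here.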 Particulars: higher = more signal, called active from +8 up or from −8 down.
Assay [13] can be described thus: S. pombe growth modifiers, basal conditions – strain 972, OD600, 24 h, no modulator, primary screen (AID 1090).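 Further: basal condition with compound alone and no growth modifier present; test concentration not given here.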 The following applies: S. pombe 972 growth, higher = more signal, called active from +8 up or from −8 down.
A short description of assay [14]: budding yeast growth modifiers under rapamycin – strain BY4716, OD600, 96 h, primary screen (AID 1091). Further: test concentration not given here. Particulars: S. cerevisiae BY4716 + rapamycin, higher = more signal, called active from +8 up or from −8 down.
In assay [15] the target is Torsin-1A-interacting protein 2 (Homo sapiens) (UniProt Q8NFQ8). Briefly: small molecules binding lysate-expressed LULL1 – cell lysate, human LULL1 lysate, 635/667 nm fluorescence, primary screen (AID 1092).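 Further: probe is lysate of COS7 cells overexpressing human LULL1; score merges per-feature 667 nm fluorescence with signal-to-noise.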 The following applies: small-molecule microarray, hLULL1 lysate binding, 635 nm fluorescence; higher = more signal.
Chain of Torsin-1A-interacting protein 2 (Homo sapiens) (Q8NFQ8 whole entry, looked up): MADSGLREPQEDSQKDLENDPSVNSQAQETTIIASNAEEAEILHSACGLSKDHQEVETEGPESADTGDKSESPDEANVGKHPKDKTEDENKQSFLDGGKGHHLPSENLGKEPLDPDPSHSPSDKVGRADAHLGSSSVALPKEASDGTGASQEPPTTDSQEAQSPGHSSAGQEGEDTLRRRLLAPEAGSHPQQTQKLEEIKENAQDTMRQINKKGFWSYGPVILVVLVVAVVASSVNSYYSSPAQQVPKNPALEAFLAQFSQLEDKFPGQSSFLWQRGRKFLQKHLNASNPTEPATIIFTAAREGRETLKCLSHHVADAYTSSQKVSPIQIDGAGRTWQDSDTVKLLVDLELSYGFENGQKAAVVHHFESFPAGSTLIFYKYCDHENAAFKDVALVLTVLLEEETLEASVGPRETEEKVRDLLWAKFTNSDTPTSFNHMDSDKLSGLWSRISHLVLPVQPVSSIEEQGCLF
Assay [16] can be described thus: optical density change of DRC41 E. coli – strain DRC41, OD650, 24 h, E. coli filamentation project, primary screen (AID 1093).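 Further: MC1000 strain lacking acrAB efflux and sulA so SOS filamentation is blocked; test concentration not given here.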 The following applies: E. coli DRC41 growth, higher = more signal, called active from +8 up or from −8 down.
The nature of assay [17]: probe aLefty2 binding to arrayed compounds – biochemical, biotinylated probe, 635/667 nm fluorescence, primary screen (AID 1094).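 Further: score merges spot fluorescence near 667 nm with spot signal-to-noise ratio.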 Particulars: small-molecule microarray, higher = more signal.
Assay [18] deals with Noggin (protein binding on small-molecule microarray). Nature of the assay: small molecules binding Noggin protein – biochemical, 635/667 nm fluorescence, primary screen (AID 1095).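 Further: score merges 667 nm feature fluorescence with signal to noise over triplicate slides.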 Particulars: 635 nm fluorescence, higher = more signal.
Assay [19] has as its target Neurogenic locus notch homolog protein 3 (Homo sapiens) (UniProt Q9UM47). Nature of the assay: small molecules binding NOTCH3 protein – biochemical, 635/667 nm fluorescence, primary screen (AID 1096). Particulars: small-molecule microarray, 635 nm fluorescence, higher = more signal.
Assay [20] is described as follows: probe aEGFR binding to arrayed compounds – biochemical, biotinylated probe, 635/667 nm fluorescence, primary screen (AID 1097).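 Further: probe is a biotinylated anti-EGFR antibody binding compounds printed on slides; score combines fluorescence near 667 nm and signal to noise of each spot.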 Particulars: small-molecule microarray, higher = more signal.

Chain of Pro-neuregulin-1, membrane-bound isoform (Homo sapiens) (Q02297 whole entry, looked up, the tested form may be a part, canonical isoform): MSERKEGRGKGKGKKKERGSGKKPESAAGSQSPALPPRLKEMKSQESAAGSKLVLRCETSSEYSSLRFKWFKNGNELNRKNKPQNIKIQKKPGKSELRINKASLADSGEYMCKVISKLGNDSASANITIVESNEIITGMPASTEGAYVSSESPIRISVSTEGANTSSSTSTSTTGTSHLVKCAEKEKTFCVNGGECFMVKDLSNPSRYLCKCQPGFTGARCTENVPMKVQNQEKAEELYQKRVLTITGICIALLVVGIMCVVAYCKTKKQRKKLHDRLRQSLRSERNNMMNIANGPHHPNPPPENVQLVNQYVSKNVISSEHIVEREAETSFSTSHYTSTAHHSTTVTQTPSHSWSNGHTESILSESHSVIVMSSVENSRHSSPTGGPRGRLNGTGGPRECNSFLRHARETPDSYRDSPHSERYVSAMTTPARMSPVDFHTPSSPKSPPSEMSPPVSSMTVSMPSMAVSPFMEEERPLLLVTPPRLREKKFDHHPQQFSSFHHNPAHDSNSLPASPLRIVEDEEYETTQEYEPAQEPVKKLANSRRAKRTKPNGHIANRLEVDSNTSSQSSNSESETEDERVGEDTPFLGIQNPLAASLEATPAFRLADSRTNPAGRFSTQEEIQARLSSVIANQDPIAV
Chain of Neurogenic locus notch homolog protein 3 (Homo sapiens) (Q9UM47 whole entry, looked up): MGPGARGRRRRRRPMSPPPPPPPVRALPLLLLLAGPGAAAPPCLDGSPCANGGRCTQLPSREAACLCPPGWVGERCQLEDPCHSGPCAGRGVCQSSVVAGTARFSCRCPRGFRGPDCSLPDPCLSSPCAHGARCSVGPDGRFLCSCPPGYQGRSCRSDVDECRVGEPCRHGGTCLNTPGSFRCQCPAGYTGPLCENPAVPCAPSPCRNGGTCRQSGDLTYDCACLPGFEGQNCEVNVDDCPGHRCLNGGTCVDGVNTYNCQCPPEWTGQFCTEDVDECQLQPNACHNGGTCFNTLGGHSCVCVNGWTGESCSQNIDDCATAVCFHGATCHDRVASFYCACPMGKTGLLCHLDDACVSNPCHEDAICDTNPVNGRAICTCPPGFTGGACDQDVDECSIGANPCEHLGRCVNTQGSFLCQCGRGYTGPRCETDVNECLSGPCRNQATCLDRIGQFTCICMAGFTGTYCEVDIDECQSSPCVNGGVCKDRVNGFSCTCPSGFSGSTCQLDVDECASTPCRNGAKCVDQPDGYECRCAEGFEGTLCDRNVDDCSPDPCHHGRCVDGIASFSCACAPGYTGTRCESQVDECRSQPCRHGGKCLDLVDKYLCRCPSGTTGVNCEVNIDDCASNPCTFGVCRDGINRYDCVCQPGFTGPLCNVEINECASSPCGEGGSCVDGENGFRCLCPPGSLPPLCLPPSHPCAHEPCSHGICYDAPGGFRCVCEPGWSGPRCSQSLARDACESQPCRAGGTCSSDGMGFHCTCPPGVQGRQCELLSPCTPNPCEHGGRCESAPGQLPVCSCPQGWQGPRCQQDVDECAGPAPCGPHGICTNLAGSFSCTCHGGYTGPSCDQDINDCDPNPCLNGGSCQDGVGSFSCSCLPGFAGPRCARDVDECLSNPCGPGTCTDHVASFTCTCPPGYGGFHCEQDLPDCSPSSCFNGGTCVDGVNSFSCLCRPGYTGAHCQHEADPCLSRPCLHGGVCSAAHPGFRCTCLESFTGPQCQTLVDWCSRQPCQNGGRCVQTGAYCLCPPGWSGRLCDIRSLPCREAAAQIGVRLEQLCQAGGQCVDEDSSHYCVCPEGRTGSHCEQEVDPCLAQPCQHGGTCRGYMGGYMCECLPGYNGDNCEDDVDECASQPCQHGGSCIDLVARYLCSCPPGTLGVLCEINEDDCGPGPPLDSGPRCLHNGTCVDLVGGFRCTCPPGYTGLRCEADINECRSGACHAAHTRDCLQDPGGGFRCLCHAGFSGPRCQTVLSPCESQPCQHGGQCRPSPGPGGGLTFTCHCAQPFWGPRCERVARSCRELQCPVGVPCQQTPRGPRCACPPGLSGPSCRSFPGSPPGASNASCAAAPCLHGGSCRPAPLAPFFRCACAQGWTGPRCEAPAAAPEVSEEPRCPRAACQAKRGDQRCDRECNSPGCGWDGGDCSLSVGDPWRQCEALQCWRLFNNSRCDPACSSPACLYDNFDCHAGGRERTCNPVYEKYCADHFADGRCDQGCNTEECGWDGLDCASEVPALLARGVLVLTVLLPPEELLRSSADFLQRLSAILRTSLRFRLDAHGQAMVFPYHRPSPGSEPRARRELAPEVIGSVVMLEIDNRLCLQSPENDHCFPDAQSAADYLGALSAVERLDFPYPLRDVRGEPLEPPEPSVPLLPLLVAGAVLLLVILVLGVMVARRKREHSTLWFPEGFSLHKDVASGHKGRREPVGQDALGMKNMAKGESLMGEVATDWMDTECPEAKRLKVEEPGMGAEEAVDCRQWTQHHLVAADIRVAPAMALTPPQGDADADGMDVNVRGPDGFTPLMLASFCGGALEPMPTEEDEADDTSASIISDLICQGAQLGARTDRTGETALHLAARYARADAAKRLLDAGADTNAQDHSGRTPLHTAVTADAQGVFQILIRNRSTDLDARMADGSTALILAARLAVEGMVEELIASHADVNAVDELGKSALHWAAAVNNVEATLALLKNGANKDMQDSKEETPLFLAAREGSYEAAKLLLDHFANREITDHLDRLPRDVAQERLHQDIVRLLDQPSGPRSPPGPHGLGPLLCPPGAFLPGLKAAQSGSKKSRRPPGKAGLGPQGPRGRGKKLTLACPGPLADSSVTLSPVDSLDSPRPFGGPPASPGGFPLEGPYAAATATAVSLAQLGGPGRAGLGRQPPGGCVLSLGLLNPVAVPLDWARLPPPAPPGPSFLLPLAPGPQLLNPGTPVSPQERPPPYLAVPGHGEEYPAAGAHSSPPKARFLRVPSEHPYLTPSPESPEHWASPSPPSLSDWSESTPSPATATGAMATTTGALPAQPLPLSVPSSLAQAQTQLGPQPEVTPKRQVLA

With `COC(=O)[C@@]1(Cc2ccc(OC)cc2)[C@H]2c3cc(C(=O)N(C)C)n(C[C@H](O)CO)c3C[C@H]2CN1C(=O)c1ccccc1`, the composite z-score in assay [1] was determined as 1.37; in assay [2], 1.31; in [3] it was 0.263; in assay [4], 0.504; in [5], 1.76; in [6] it was 1.25. The composite z-score in assay [7] amounted to 1.2; in [9], 1.73; in [10] it was 0.284; in [11] it was 0.0724; in assay [15] it was 2.92; in assay [17], 0.955. Further, the composite z-score in assay [18] is -0.826; in [19], 1.05; in assay [20], 0.269. The z-score in assay [8] was 1.55 (inactive); in assay [12], 0.398 (inactive); in assay [13], 0.251 (inactive); in [14], 0.878 (inactive); in assay [16], -1.02 (inactive).
In the case of `COC(=O)C1=CC(CCCO)=CC(C2CC2)N(C)C=C1C(=O)OC` (stereo not given), the composite z-score in [1] was 0.0334; in assay [2], -0.144; in assay [3] it was -0.101; in [4], -0.0269; in [5] it was 0.448; in assay [6] it was 2.06. The composite z-score was 0.935 in assay [7]; -0.308 in [9]; -0.0994 in assay [10]; 0.723 in assay [11]; 2.79 in [15]; -0.117 in [17]. Moreover, the composite z-score is -0.178 in assay [18], -0.752 in [19] and -0.43 in assay [20]. Moreover, the z-score in [8] was -0.327 (inactive); in assay [12], -1.81 (inactive); in [13], -0.761 (inactive); in assay [14], -1.62 (inactive); in [16], -0.705 (inactive).
`C=CC[C@@]1(C(=O)N2CCOCC2)N=C(c2ccc(OCCCO)cc2)O[C@@H]1c1ccccc1CN=[N+]=[N-]`: the composite z-score in [1] was -0.0448; in assay [2] it was 0.326; in assay [3] it was 0.141; in [4], 1.01; in assay [5] it was 1.62; in assay [6] it was 1.53. For the same compound, the composite z-score in [7] turned out to be 1.15; in assay [9], 1.17; in assay [10], 0.0722; in [11], 1.56; in [15] it was 3.28; in assay [17], 0.691. For the same compound, the results for the composite z-score in assay [18], in assay [19] and in assay [20] were 0.355, 1.09 and 0.776, respectively. Also, the z-score is -1.21 (inactive) in assay [8]; 0.0366 (inactive) in [12]; 0.472 (inactive) in assay [13]; -0.74 (inactive) in assay [14]; 0.0893 (inactive) in [16].
`COc1ccc([Si](C)(C)[C@@H]2[C@@H](CC(=O)N(CCO)Cc3ccccc3)O[C@]3(C(=O)N(c4ccccc4)c4ccccc43)[C@H]2C)cc1`: the composite z-score is -0.337 in assay [1]; 0.326 in assay [2]; -0.0455 in assay [3]; 0.276 in assay [4]; 0.212 in [5]; 0.954 in [6]. In addition, the composite z-score in assay [7] was 1; in assay [9], 0.593; in [10] it was -0.0994; in assay [11], 1.56; in assay [15], 2.26; in assay [17] it was -0.0722. The composite z-score in assay [18] is 1.26; in assay [19], 1.1; in assay [20], -0.0512. The z-score in assay [8] is -2.62 (inactive); in [12] it was -0.14 (inactive); in [13], 0.001 (inactive); in [14], 0.842 (inactive); in [16], 1.01 (inactive).
For `[N-]=[N+]=NCc1ccccc1[C@H]1OC(c2ccc(OCCCO)cc2)=N[C@@]1(CCS(=O)(=O)c1ccccc1)C(=O)N1CCCCC1`, the composite z-score in assay [1] is 0.974; in assay [2], 1.28; in assay [3], 0.248; in assay [4], 0.4; in assay [5] it was 1.51; in assay [6], 1.79. Also, the composite z-score in assay [7] was 1.33; in assay [9], 1.42; in assay [10], -0.191; in assay [11], 1.55; in assay [15] it was 3.34; in assay [17] it was 0.574. Also, the composite z-score came out at 0.876 in assay [18], 0.992 in [19] and 0.283 in assay [20]. For the same compound, the z-score is 0.225 (inactive) in [8]; 0.341 (inactive) in assay [12]; -0.0527 (inactive) in assay [13]; 3.75 (inactive) in assay [14]; -0.334 (inactive) in [16].
On to `COc1cc2c(cc1OC)CN(C(=O)[C@@H]1[C@H]3C(=O)O[C@H](c4ccccc4)[C@H](c4ccccc4)N3[C@H](c3ccc(OCCO)cc3)[C@@]13C(=O)Nc1ccc(C#CC4(O)CCCCCC4)cc13)CC2`, for which the composite z-score in [1] was -0.543; in [2], 0.416; in [3], 0.0246; in assay [4] it was 1.15; in assay [5], 1.14; in [6] it was 1.67. In addition, the composite z-score was 1.15 in assay [7]; 0.528 in assay [9]; -0.6 in [10]; 1.54 in [11]; 3.19 in assay [15]; -0.438 in assay [17]. Moreover, the figures for the composite z-score in assay [18], in assay [19] and in [20] were 1.47, 1.08 and -0.244, respectively. The z-score is -0.921 (inactive) in assay [8]; 0.972 (inactive) in assay [12]; 0.888 (inactive) in assay [13]; 5.25 (inactive) in assay [14]; 2.32 (inactive) in assay [16].
`O=C(NCCCCCNC(=O)/C(Cc1ccccc1)=N/O)OCc1ccccc1`: the composite z-score was -0.51 in [1]; 0.148 in [2]; -0.25 in assay [3]; 0.293 in assay [4]; 0.421 in assay [5]; -0.181 in assay [6]. Also, the composite z-score is -0.422 in assay [7]; 0.152 in assay [9]; -0.409 in assay [10]; -0.276 in assay [11]; -0.625 in assay [15]; -0.17 in assay [17]. Besides, the composite z-score in [18] was 0.164; in [19] it was 0.253; in assay [20] it was -0.127. In addition, the z-score in [8] is -0.213 (inactive); in assay [12], -1.72 (inactive); in [13], -1.43 (inactive); in assay [14] it was -1.89 (inactive); in assay [16], 2.16 (inactive).
Regarding `COCCOC(=O)N1C(=O)[C@@]2(c3cc(C#Cc4ccc(OC)cc4)ccc31)[C@H](C(=O)Nc1nc3ccccc3s1)[C@H]1C(=O)O[C@H](c3ccccc3)[C@H](c3ccccc3)N1[C@@H]2c1ccc(O)cc1`, the composite z-score in [1] is 0.0683; in assay [2] it was -0.164; in [3], 0.0289; in assay [4], 0.445; in assay [5] it was 1.06; in assay [6], 1.19. Further, the composite z-score in assay [7] is 1.22; in assay [9] it was 0.286; in assay [10] it was 0.282; in assay [11] it was 1.55; in assay [15], 2.74; in [17], -0.0071. Also, the composite z-score in assay [18] stood at 1.55; in [19] it was 1.08; in assay [20] it was 0.213. Besides, the z-score was 2.65 (inactive) in assay [8]; 0.903 (inactive) in assay [12]; 0.842 (inactive) in [13]; 1.16 (inactive) in assay [14]; 1.57 (inactive) in [16].
As to `C=C(COC)C(=O)CC[C@@H](OC(=O)c1cccnc1)c1ccc(OCCO)cc1`, the composite z-score in assay [1] is 0.193; in [2] it was 0.112; in assay [3] it was -0.172; in assay [4], 0.182; in assay [5], 1.02; in [6], 0.403. Further, the composite z-score was 1.49 in assay [7]; 0.343 in assay [9]; -0.0237 in [10]; 1.2 in assay [11]; 0.204 in assay [15]; 0.0047 in assay [17]. Also, the composite z-score came out at 0.992 in assay [18], 0.431 in assay [19] and 0.167 in [20]. For the same compound, the z-score in [8] was -1.32 (inactive); in assay [12], -10.9 (active); in assay [13], -20.4 (active); in assay [14], -3.62 (inactive); in assay [16] it was -0.653 (inactive).
